The structures appear in SMILES notation. This is part of a sample that, as a whole, favours compounds with a hit. Of some 83,000 tested, about 20% had one in any assay.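 Single-concentration screen, 48 h exposure, 96-well plates. Endpoint: percent growth. Below 10 = active.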 A number with no mark means an inactive call. Activity calls are given as the source filed them.

Test systems include HCT-15 colon; HT29 colon; SNB-75 CNS; SNB-19 CNS; U251 CNS; PC-3 prostate; SK-MEL-5 melanoma; UACC-62 melanoma; LOX IMVI melanoma; SK-MEL-28 melanoma; SK-MEL-2 melanoma; EKVX NSCLC; SN12C renal; UO-31 renal; TK-10 renal; ACHN renal; CAKI-1 renal; A498 renal; CCRF-CEM leukemia; MOLT-4 leukemia.
Experiment in all cases: NCI-60 one-dose screen, 48 h (100 = growth as untreated, 0 = no growth, -100 = all killed)
Common to all, as to conditions: 10 µM

Consider `CN(C(=O)c1ccc(C(C)(C)C)cc1)c1sc2c(c1C#N)CCC(=O)C2`, for which the growth was -68.6% (active) in the test on HCT-15 colon; 113% in the test with HT29 colon; 98% in the test on SNB-75 CNS; 8.17% (active) in the test with SNB-19 CNS; -22.7% (active) in the test on U251 CNS; 2.52% (active) with PC-3 prostate. Further, the growth with SK-MEL-5 melanoma was -69.7% (active); in the test on UACC-62 melanoma it was -43.7% (active); in the test with LOX IMVI melanoma, -71.5% (active); with SK-MEL-28 melanoma, 60.3%; with SK-MEL-2 melanoma it was 97.7%; in the test on EKVX NSCLC, 68.9%. Moreover, the growth with SN12C renal was 17.1%; with UO-31 renal, -98.5% (active); in the test with TK-10 renal it was 23%; in the test with ACHN renal it was -45.8% (active); with CAKI-1 renal, 36.9%; in the test with A498 renal it was 97.6%. The growth in the test with CCRF-CEM leukemia was 8.93% (active); in the test with MOLT-4 leukemia it was 29.8%.

Regarding `Nc1nc(Nc2ccc(Cl)cc2)n(Cc2cccc(Br)c2)n1`, the growth is -52.7% (active) in the test with HCT-15 colon; 11.4% in the test with HT29 colon; -23.9% (active) in the test with SNB-75 CNS; -12.3% (active) in the test on SNB-19 CNS; -12.4% (active) in the test with U251 CNS; 0.572% (active) with PC-3 prostate. Also, the growth in the test on SK-MEL-5 melanoma was -100% (active); in the test with UACC-62 melanoma it was -82.3% (active); in the test on LOX IMVI melanoma, -84.6% (active); in the test on SK-MEL-28 melanoma it was -61.1% (active); in the test with SK-MEL-2 melanoma it was -74.7% (active); in the test on EKVX NSCLC it was -4.06% (active). Moreover, the growth with SN12C renal was -28.5% (active); with UO-31 renal it was -7.87% (active); in the test on TK-10 renal, -3.35% (active); in the test with ACHN renal, 1.49% (active); with CAKI-1 renal it was 3.07% (active); with A498 renal it was -49% (active). In addition, the growth in the test with CCRF-CEM leukemia was 4.65% (active); in the test on MOLT-4 leukemia, 8.42% (active).

Regarding `COc1ccc(-c2nc(-c3ccccc3)c(-c3ccccc3)n2-c2ccc(S(=O)(=O)Nc3ncccn3)cc2)cc1OC`, the growth in the test on HCT-15 colon was 53.6%; with HT29 colon it was 96.2%; in the test with SNB-75 CNS, 88.5%; with SNB-19 CNS, 74.9%; in the test on U251 CNS, 71.8%; with PC-3 prostate, 63.7%. In addition, the growth with SK-MEL-5 melanoma is 65.7%; in the test on UACC-62 melanoma, 83.6%; in the test on LOX IMVI melanoma it was 65.2%; with SK-MEL-28 melanoma, 92.3%; in the test with SK-MEL-2 melanoma, 108%; in the test with EKVX NSCLC it was 63.6%. Moreover, the growth is 76.3% in the test on SN12C renal; 51.7% with UO-31 renal; 91.8% with TK-10 renal; 82.6% with ACHN renal; 76.5% with CAKI-1 renal; 55% in the test with A498 renal. The growth in the test on CCRF-CEM leukemia was 69%; in the test on MOLT-4 leukemia it was 70.5%.

Consider `Cn1cc(/C=N/Nc2ccnc3cc(Cl)ccc23)c2ccccc21`, for which the growth is -92.2% (active) in the test with HCT-15 colon; -40.1% (active) with HT29 colon; -85.8% (active) with SNB-75 CNS; -79.8% (active) in the test with SNB-19 CNS; -49.8% (active) with U251 CNS; -51.5% (active) in the test with PC-3 prostate. For the same compound, the growth with SK-MEL-5 melanoma is -98.2% (active); in the test on UACC-62 melanoma, -66.1% (active); with LOX IMVI melanoma, -83.7% (active); with SK-MEL-28 melanoma it was -89.6% (active); with SK-MEL-2 melanoma, -72.3% (active); in the test with EKVX NSCLC, -85.1% (active). Besides, the growth in the test on SN12C renal was -59.4% (active); in the test on UO-31 renal it was -90.1% (active); in the test with TK-10 renal, -72.1% (active); in the test on ACHN renal, -92.7% (active); in the test on CAKI-1 renal it was -85.3% (active); with A498 renal, -80.2% (active). For the same compound, the growth was -35.6% (active) in the test on CCRF-CEM leukemia and -32.1% (active) in the test with MOLT-4 leukemia.

As to `Cc1ccc(CSc2nc(-c3ccc(F)cc3)c(C#N)c(=O)[nH]2)cc1`, the growth was 84.2% in the test with HCT-15 colon; 89.3% in the test on HT29 colon; 115% with SNB-75 CNS; 109% with SNB-19 CNS; 96.6% in the test with U251 CNS; 95.5% in the test on PC-3 prostate. The growth with SK-MEL-5 melanoma is 94.5%; in the test with UACC-62 melanoma, 93.8%; in the test with LOX IMVI melanoma, 95.6%; with SK-MEL-28 melanoma, 111%; in the test with SK-MEL-2 melanoma it was 103%; in the test on EKVX NSCLC it was 99.6%. Besides, the growth in the test on SN12C renal was 102%; in the test with UO-31 renal, 96.2%; in the test on TK-10 renal, 93.5%; with ACHN renal it was 100%; with CAKI-1 renal, 92.5%; in the test on A498 renal it was 99.3%. Moreover, the growth is 94.7% in the test with CCRF-CEM leukemia and 88.4% in the test with MOLT-4 leukemia.

Consider `O=C(NO)c1ccc(CNC(=O)[C@H]2Cc3c([nH]c4ccccc34)[C@H](c3ccc(Cl)cc3)N2)cc1`, for which the growth was 30.5% in the test with HCT-15 colon; 21.5% in the test with HT29 colon; 39.6% in the test on SNB-75 CNS; 15.5% with SNB-19 CNS; -4.01% (active) with U251 CNS; 21.4% with PC-3 prostate. In addition, the growth is -70.8% (active) in the test on SK-MEL-5 melanoma; -49.8% (active) in the test with UACC-62 melanoma; -88.4% (active) in the test with LOX IMVI melanoma; 1.81% (active) with SK-MEL-28 melanoma; -21.5% (active) in the test on SK-MEL-2 melanoma; 25% in the test with EKVX NSCLC. Further, the growth with SN12C renal is 15.1%; in the test with UO-31 renal, 21.8%; in the test with TK-10 renal, 4.19% (active); with ACHN renal, 28.6%; in the test with CAKI-1 renal, 29%; with A498 renal it was -6.62% (active). Further, the results for the growth in the test on CCRF-CEM leukemia and in the test on MOLT-4 leukemia were 17.4% and 5.97% (active), respectively.

As to `O=C(Nc1cccc(C(F)(F)F)c1)c1cncc(C#Cc2cnc3cccnn23)c1`, the growth was 37.7% in the test with HCT-15 colon; 49.4% with HT29 colon; 122% in the test on SNB-75 CNS; 82.7% in the test with SNB-19 CNS; 67.6% in the test with U251 CNS; 35.3% in the test with PC-3 prostate. In addition, the growth in the test with SK-MEL-5 melanoma was 25.6%; with UACC-62 melanoma, 35.4%; with LOX IMVI melanoma it was 22.1%; with SK-MEL-28 melanoma it was 63.2%; in the test with SK-MEL-2 melanoma it was 61.1%; in the test with EKVX NSCLC it was 54.7%. Further, the growth with SN12C renal is 35.5%; with UO-31 renal, 30.4%; in the test on TK-10 renal, 97.8%; in the test with ACHN renal it was 55.2%; in the test on CAKI-1 renal, 71.8%; with A498 renal it was 171%. Besides, the growth in the test with CCRF-CEM leukemia is 16.5%; in the test on MOLT-4 leukemia it was 24.3%.

These data come from PubChem BioAssay (NCI).
